Screens as filed in PubChem.
CHRM1 agonist = agonists of human M1 muscarinic receptor. 360,000 compounds, 0.33% hits. CHO-K1 hM1, Fluo-8 calcium fluorescence, agonist mode; 0% DMSO, 100% acetylcholine EC100. AID 588814. activation, % at 3 µM. P11229;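 active = activation above the run's mean compound activation plus 3 SD, cut at about 16% in these data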;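 also: peak over basal fluorescence ratio within a 140 s kinetic read after compound addition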
Target sequence (P11229 whole entry, looked up): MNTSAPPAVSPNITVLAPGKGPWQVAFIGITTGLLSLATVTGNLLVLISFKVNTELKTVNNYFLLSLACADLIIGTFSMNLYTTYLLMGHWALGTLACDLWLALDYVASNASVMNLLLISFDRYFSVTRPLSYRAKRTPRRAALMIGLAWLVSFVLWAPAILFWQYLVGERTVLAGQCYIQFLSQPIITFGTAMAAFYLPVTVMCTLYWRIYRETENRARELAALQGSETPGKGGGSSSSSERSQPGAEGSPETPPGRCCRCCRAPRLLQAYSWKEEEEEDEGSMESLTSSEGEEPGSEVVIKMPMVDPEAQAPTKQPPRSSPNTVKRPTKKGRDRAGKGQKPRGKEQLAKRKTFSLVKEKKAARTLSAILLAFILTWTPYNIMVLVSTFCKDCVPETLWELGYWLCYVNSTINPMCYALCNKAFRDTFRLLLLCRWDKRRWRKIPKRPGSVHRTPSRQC
CHO-K1 Ca PAM = M1 PAM counterscreen hit in parental CHO-K1 cells. ATP EC20, Fluo-8 calcium fluorescence; 0% at ATP EC20, 100% at ATP max. activation, % at 3 µM. 360,000 compounds, 0.02% hits. AID 602247;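 active = activation above the run cutoff, the mean activation of all test compounds plus 3 SD, cut at about 40% in these data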;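 also: peak over basal fluorescence ratio in a 140 s read after ATP addition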
CHO-K1 Ca antag = nonselective inhibitor or artifact in parental CHO-K1 cells. ATP-induced calcium, Fluo-8 fluorescence. inhibition, % at 3 µM. 360,000 compounds, 0.6% hits;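 active = inhibition above a per-plate cutoff, the plate's mean sample inhibition plus 3 SD, cut at about 24% in these data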;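 also: 0% = DMSO plus EC80 ATP and 100% = DMSO alone without ATP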
CHRM1 PAM = positive allosteric modulators of human M1 muscarinic receptor | P11229 | 360,000 compounds, 0.088% hits | activation, % at 3 µM | CHO-K1 hM1, Fluo-8 calcium fluorescence, ACh EC20; 0% = ACh EC20, 100% = maximal ACh; in the data active = activation above about 19%, passing the limit was not always enough
M1 ag parental = nonselective activator or artifact in parental CHO-K1 cells; Fluo-8 calcium fluorescence; scaled to maximal ATP response, vehicle zero; activation, % at 3 µM; 360,000 compounds, 0.48% hits; AID 602248; in the data active = activation above about 15%;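 also: untransfected CHO-K1 host cells lacking M1 receptor as counterscreen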
M1 antag = antagonists of human M1 muscarinic receptor; AID 588852; 360,000 compounds, 1.3% hits; inhibition, % at 3 µM; CHO-K1 hM1, Fluo-8 calcium fluorescence, ACh EC80 antagonist;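 active = percent inhibition above its own plate's cutoff, namely the mean of that plate's compound wells plus 3 SD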;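 also: peak over basal fluorescence ratio during 140 s after agonist addition; 0% = ACh EC80 plus DMSO and 100% = DMSO alone without agonist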
* = called active by the depositor; ! = a repeat was not active. The list is not random: actives were taken first. Their share in the collection is about 2.3%.

What do the screens show for `CCCCCCN[C@H]1CCC2C3CC=C4C[C@@H](O)CC[C@]4(C)C3CC[C@@]21C` (stereo partly drawn)?
CHRM1 agonist: -3.5; CHO-K1 Ca PAM: 13.7; CHO-K1 Ca antag: -11.1; CHRM1 PAM: -30.3; M1 ag parental: 4.6; M1 antag: 89.6*

How did COc1cc(NC(=O)c2ccno2)cc(C(=O)Nc2cccc(C(F)(F)F)c2)c1 do in these assays?
CHRM1 agonist: 9.2; CHO-K1 Ca PAM: -13.8; CHO-K1 Ca antag: 12.4; CHRM1 PAM: -20.7; M1 ag parental: 17.3*; M1 antag: 30.6*

What do the screens show for `N#CC1=C(N)SC(N)=C(C#N)C1Cc1ccccc1`?
CHRM1 agonist: 6.0; CHO-K1 Ca PAM: 9.3; CHO-K1 Ca antag: -10.4; CHRM1 PAM: -4.0; M1 ag parental: 7.4; M1 antag: -0.1

What do the screens show for `CC(C)c1ccc(C2c3[nH]c4ccccc4c3C[C@H]3C(=O)N(c4ccccc4C(=O)N4CCC[C@H]4C(=O)O)C(=O)N23)cc1` (stereo partly drawn)?
CHRM1 agonist: -4.0; CHO-K1 Ca PAM: -16.8; CHO-K1 Ca antag: 25.1*; CHRM1 PAM: 0.6; M1 ag parental: 0.0; M1 antag: -5.7

How did CCn1c(CNc2ccccc2Cl)nnc1SCCN1CCCCC1 do in these assays?
CHRM1 agonist: -4.4; CHO-K1 Ca PAM: 13.4; CHO-K1 Ca antag: -9.2; CHRM1 PAM: -20.8; M1 ag parental: 0.3; M1 antag: 51.2*

How did COC(=O)c1ccc2nc(NC(=O)C(C)(C)C)sc2c1 do in these assays?
CHRM1 agonist: -9.4; CHO-K1 Ca PAM: 7.1; CHO-K1 Ca antag: 8.0; CHRM1 PAM: 1.3; M1 ag parental: 16.8*; M1 antag: -6.1

Results for O=C(CCC1CCCC1)NCc1cccs1 ?
CHRM1 agonist: -4.6; CHO-K1 Ca PAM: -2.8; CHO-K1 Ca antag: 2.2; CHRM1 PAM: -3.7; M1 ag parental: -0.2; M1 antag: 3.6

What do the screens show for `COc1ccc(C2c3c(-c4ccccc4O)n[nH]c3C(=O)N2Cc2ccco2)cc1OC` (stereo not drawn)?
CHRM1 agonist: -4.5; CHO-K1 Ca PAM: 14.8; CHO-K1 Ca antag: -9.4; CHRM1 PAM: 0.6; M1 ag parental: 1.3; M1 antag: -9.3

What do the screens show for `COc1ccc(OC)c(CCNC(=O)c2ccc3c(c2)N(Cc2ccccc2)CCS3)c1`?
CHRM1 agonist: -1.1; CHO-K1 Ca PAM: 5.3; CHO-K1 Ca antag: -15.4; CHRM1 PAM: 0.9; M1 ag parental: 0.2; M1 antag: -11.0

What do the screens show for `CCOc1ncccc1C(=O)NC(C)CCc1ccccc1` (stereo not drawn)?
CHRM1 agonist: -4.9; CHO-K1 Ca PAM: 14.0; CHO-K1 Ca antag: -6.9; CHRM1 PAM: 4.8; M1 ag parental: 18.6*; M1 antag: -9.0

How did CCc1nc(SCC(=O)Nc2nnc(CC)s2)c2c(C)c(C)sc2n1 do in these assays?
CHRM1 agonist: 0.4; CHO-K1 Ca PAM: -11.2; CHO-K1 Ca antag: 13.4; CHRM1 PAM: 8.3; M1 ag parental: 1.2; M1 antag: -22.9

What do the screens show for `S=C(NCc1ccncc1)Nc1ccc(Cl)c(Cl)c1`?
CHRM1 agonist: 5.9; CHO-K1 Ca PAM: 3.8; CHO-K1 Ca antag: 7.2; CHRM1 PAM: -6.1; M1 ag parental: 12.3; M1 antag: 11.9

How did CCOC(=O)c1ccc(N2CCN(c3ccc(F)cc3)CC2)c(NC(=O)Nc2cccc(OC)c2)c1 do in these assays?
CHRM1 agonist: -5.0; CHO-K1 Ca PAM: 26.3; CHO-K1 Ca antag: -11.6; CHRM1 PAM: -15.5; M1 ag parental: 1.0; M1 antag: 34.4*

Results for O=C(COc1ccc(S(=O)(=O)Nc2ccc(Cl)cc2)cc1)N1CCOCC1 ?
CHRM1 agonist: 17.7*; CHO-K1 Ca PAM: 6.2; CHO-K1 Ca antag: -0.1; CHRM1 PAM: -2.1; M1 ag parental: 9.6; M1 antag: 6.1

What do the screens show for `O=C(NCC1CCCO1)C1CCN(C2CCN(CCCC3CCCC3)CC2)CC1` (stereo not drawn)?
CHRM1 agonist: -10.6; CHO-K1 Ca PAM: 7.4; CHO-K1 Ca antag: 3.6; CHRM1 PAM: 9.4; M1 ag parental: 0.1; M1 antag: -3.0

What do the screens show for `O=[N+]([O-])c1ccccc1SN(Cc1ccccc1)c1ccccn1`?
CHRM1 agonist: -11.5; CHO-K1 Ca PAM: 16.2; CHO-K1 Ca antag: -2.9; CHRM1 PAM: -0.2; M1 ag parental: -0.2; M1 antag: -4.0

How did COC(=O)[C@]12CCCCC=C1N(CCC1=CCCCC1)C(=O)[C@H](CC(=O)NCC13CC4CC(CC(C4)C1)C3)C2 do in these assays?
CHO-K1 Ca PAM: 2.9; CHO-K1 Ca antag: -15.8; M1 ag parental: 0.4

Results for Cc1cc(C)c(NC(=O)CN2CCN3CCCC3C2)c(C)c1 (stereo not drawn) ?
CHRM1 agonist: 5.4; CHO-K1 Ca PAM: -6.3; CHO-K1 Ca antag: -13.4; CHRM1 PAM: 28.6*!; M1 ag parental: 0.4; M1 antag: -19.5

How did Cc1cccc2cc(-c3nc4c(C)cccn4c3NCc3ccco3)c(=O)[nH]c12 do in these assays?
CHRM1 agonist: 2.2; CHO-K1 Ca PAM: 12.5; CHO-K1 Ca antag: -2.7; CHRM1 PAM: -15.4; M1 ag parental: 2.8; M1 antag: 27.8*

How did Cc1c(C(=O)OC(C)CCN(C)C)oc2ccccc12 (stereo not drawn) do in these assays?
CHRM1 agonist: -4.7; CHO-K1 Ca PAM: 8.8; CHO-K1 Ca antag: -4.3; CHRM1 PAM: -22.1; M1 ag parental: 0.5; M1 antag: 98.5*

Results for O=C(Nc1cc(C(F)(F)F)ccc1-n1cnc2ccccc21)c1ccccc1 ?
CHRM1 agonist: -6.0; CHO-K1 Ca PAM: -1.0; CHO-K1 Ca antag: 0.6; CHRM1 PAM: -6.0; M1 ag parental: 0.0; M1 antag: 11.1

What do the screens show for `CCOc1cc(/C=C2\SC(=S)N(C(C(=O)O)c3ccccc3)C2=O)ccc1O` (stereo not drawn)?
CHRM1 agonist: 19.1*; CHO-K1 Ca PAM: 0.3; CHO-K1 Ca antag: 9.4; CHRM1 PAM: -1.5; M1 ag parental: 28.8*; M1 antag: 8.7

Results for Nc1ccc(S(=O)(=O)Nc2nc(-c3ccccc3)cc(-c3ccccc3)n2)cc1 ?
CHRM1 agonist: -1.6; CHO-K1 Ca PAM: 13.8; CHO-K1 Ca antag: -9.8; CHRM1 PAM: 11.0; M1 ag parental: 7.2; M1 antag: -12.6

Results for CC1=CC(=O)N(c2ccn(C)n2)C1=O ?
CHRM1 agonist: -2.3; CHO-K1 Ca PAM: 3.8; CHO-K1 Ca antag: -10.9; CHRM1 PAM: -3.6; M1 ag parental: 0.5; M1 antag: -2.1

What do the screens show for `CN1CCCN(Cc2ccccc2C(F)(F)F)CC1`?
CHRM1 agonist: -6.6; CHO-K1 Ca PAM: 8.4; CHO-K1 Ca antag: -6.3; CHRM1 PAM: -25.2; M1 ag parental: 0.3; M1 antag: 29.1*
